The list is not random: actives were taken first. Their share in the collection is about 4.6%.
D1 agonist: human D1 receptor agonism; 1% of 360,000 active; HEK293 T-REx D1 cells, calcium flux, agonist mode; activation, % at 2 µM; also: 0% is about no effect
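Agonism was scored from calcium flux recorded over 180 s (1 read/s) after pintool compound addition, following a 10-cycle baseline. Cells were inducible force-coupled HEK293 TREx D1, plated overnight at 30 C and loaded with no-wash calcium dye.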
D1 antag: blocks dopamine activation of the human D1 receptor; P21728; AID 504652; 3.2% of 360,000 active; activity change, negative = inhibition, % at 10 µM; HEK293 TREx D1 cells, calcium flux, dopamine EC80; stronger effect = lower value; in the data active = activity change below about -30%; also: % is scaled to controls: 0 for no effect and ±100 for the full control effect
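Using tetracycline-induced force-coupled D1 Hek293 cells and a calcium dye, signals were followed for 180 s after compound, then for 180 s after EC80 dopamine, to detect inhibitors.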
TRHR enhancer: allosterically enhances the human TRH receptor; P34981; TRHR cells, fluo-8 calcium fluorescence, EC20 TRH enhancement; 0.66% of 360,000 active; AID 493056; enhancement, % at 2 µM; in the data active = enhancement above about 30%; also: 0% is about no effect
Target sequence (P34981 whole entry, looked up): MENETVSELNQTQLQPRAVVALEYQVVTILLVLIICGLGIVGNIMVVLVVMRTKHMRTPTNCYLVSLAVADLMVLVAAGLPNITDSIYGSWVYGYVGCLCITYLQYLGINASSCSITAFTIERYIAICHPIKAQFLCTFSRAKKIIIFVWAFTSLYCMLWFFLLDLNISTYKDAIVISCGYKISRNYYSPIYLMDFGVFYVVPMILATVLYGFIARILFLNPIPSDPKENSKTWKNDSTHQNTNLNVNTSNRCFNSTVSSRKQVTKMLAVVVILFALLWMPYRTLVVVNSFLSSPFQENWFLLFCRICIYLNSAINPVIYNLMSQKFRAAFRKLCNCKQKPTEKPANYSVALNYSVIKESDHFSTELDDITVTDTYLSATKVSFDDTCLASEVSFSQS
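Enhancer read-out: after compound pinning and an initial kinetic agonist-mode read, an EC20 of TRH (10 nM final) was injected and fluo-8 calcium signal (Ex 480/Em 530) followed at 1 s/cycle for 100 cycles in TRHR-expressing cells.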
TRHR ag: TRH receptor (human) agonism; P34981; activation, % at 2 µM; AID 493084; TRHR cells, calcium flux fluo-8, FDSS agonist mode; 0.18% of 360,000 active; also: 0% is about no effect
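Read-out: compound-evoked intracellular calcium rise in TRHR cells, fluo-8 dye, kinetic FDSS fluorescence at 1 s/cycle following a 10-cycle baseline. Cells cultured overnight before dye loading (30 min–1.5 h, RT).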
D1 PAM: potentiators of human D1 dopamine receptor; HEK293 TREx D1 cells, calcium flux, dopamine EC20 potentiation; potentiation, % at 10 µM; P21728; 0.036% of 360,000 active; in the data active = potentiation above about 30%; also: 0% is about no effect
Starred values were filed as active, the others as inactive; . = no result shown. Rule as the data show it, unless noted: active = activation above about 30%; inactive = the rest.

SMILES | D1 agonist | D1 antag | TRHR enhancer | TRHR ag | D1 PAM
COc1ccc(C)cc1NC(=O)c1cc(S(=O)(=O)NCCC2=CCCCC2)ccc1F | 1.7 | 5.4 | 6.9 | 0.6 | -1.0
Cc1ccc(S(=O)(=O)N(CC(=O)Nc2c(C)cccc2C)c2cccc(Cl)c2)cc1 | 1.1 | -85.4* | -9.0 | -1.6 | 1.2
O=C(NC1CCN(Cc2cccc([N+](=O)[O-])c2)CC1)c1ccccc1 | 6.0 | -57.2* | -4.5 | -0.3 | -20.1
O=C(CSc1nc(O)c(Cc2ccccc2)c(=O)[nH]1)Nc1ccccc1 | 0.9 | -7.3 | 1.5 | 0.9 | 1.1
COc1ccc(-c2cc3ccccc3nc2N)cc1OC | 12.3 | -38.1* | 2.2 | 0.3 | -5.4
C=CCOc1ccccc1CN1CCC(Oc2cc(C(=O)NC3CC3)ccc2OC)CC1 | 0.7 | -74.3* | -3.6 | 0.0 | -8.6
CC(C(=O)Nc1cccnc1)c1ccc([N+](=O)[O-])cc1 (stereo unspecified) | 24.6 | 5.9 | 0.3 | 3.1 | 4.6
O=c1c(-c2ccc(Cl)cc2)c(C(F)(F)F)oc2c(CN3CCCCC3)c(O)ccc12 | -0.6 | 5.6 | 18.3 | -0.9 | -1.8
CC(=O)c1cccc(NC(=S)N2CCC(Cc3ccccc3)CC2)c1 | 1.2 | . | -3.5 | -0.2 | -6.5
Cc1ccccc1NC(=O)CN1C(=O)COc2ccc(S(=O)(=O)N3CCCC3)cc21 | 0.7 | -16.1 | -2.9 | -0.3 | 0.3
Cc1ccc(-n2c(=O)[nH]c3cc(C(=O)NCc4ccccc4)ccc3c2=O)cc1 | 8.1 | -76.9* | 3.6 | 1.0 | -1.1
COC(=O)c1ccc(N(CC(=O)NC2CCCC2)C(=O)CNC(=O)c2cccs2)cc1 | 1.4 | 20.6 | 4.3 | 0.3 | 30.1*
O=C(CN1CC(=O)Nc2ccccc21)Nc1ccc(F)c(F)c1 | 1.0 | -39.3* | 9.0 | -2.2 | -14.8
O=[N+]([O-])c1cc(S(=O)(=O)NC2=NCCCCC2)ccc1NCC1CCCCC1 | 6.0 | -33.5* | -3.5 | -0.7 | 0.1
COc1ccc(C2CC(c3ccccc3)=NN2C(=O)COC(=O)c2cc(S(=O)(=O)N3CCOCC3)ccc2Cl)cc1 (stereo unspecified) | 9.3 | -13.8 | 39.7* | 1.3 | 0.2
CCCn1c2ccccc2c2cnn(CC(=O)Nc3cccc(C(=O)OCC)c3)c(=O)c21 | 7.9 | -1.5 | 6.2 | -0.9 | 4.5
CCCOc1ccc(C(=O)NNC(=S)NC(=O)c2ccco2)cc1 | 185.7* | -33.5* | -2.5 | 23.3 | -3.9
Cc1cc2c(s1)c1cnn(Cc3cccc(Cn4ncc5c6sc(C)cc6n(C)c5c4=O)c3F)c(=O)c1n2C | 1.9 | -14.0 | 2.4 | -1.0 | 7.0
CCCOc1cccc(C(=O)NC(=S)Nc2ccc(N3CCN(C)CC3)cc2)c1 | 3.6 | 14.9 | 7.9 | 0.3 | -9.7
CC1CN(c2ccc([N+](=O)[O-])nc2)CC(C)O1 (stereo unspecified) | 1.2 | -35.4* | -0.5 | 0.1 | -4.5
CCc1ccc2nc3sc(C(=O)O)cc3cc2c1 | 254.6* | 35.8 | 0.0 | -0.6 | 21.1
CCOc1ccccc1CNC(=O)c1ccc2nc(N3CCC(C)CC3)sc2c1 | 2.0 | -13.6 | 0.3 | 0.0 | -2.0
CC1CCN(CC(O)CN2c3ccccc3Sc3ccccc32)CC1 (stereo unspecified) | 33.3* | -89.0* | 15.1 | 1.1 | -8.7
CCOC(=O)c1ccc(NC(=O)CCc2c(C)nc3nc[nH]n3c2=O)cc1 | 2.1 | 1.8 | 2.4 | 0.1 | -1.6
CCc1ccc(S(=O)(=O)c2nnn3c2nc(Nc2ccc(F)cc2)c2cc(Cl)ccc23)cc1 | 2.7 | 5.7 | 6.2 | 0.5 | -3.3
SMILES | D1 agonist | D1 antag | TRHR enhancer | TRHR ag | D1 PAM
Cc1ccccc1OCCSc1nc2ccc(NC(=O)c3ccccc3)cc2s1 | 16.8 | -32.9* | 14.8 | -2.4 | -1.8
CC1CCN(CC2CCN(C(=O)Nc3ccc(Br)cc3F)CC2)CC1 | 0.9 | 11.6 | -6.4 | 2.9 | -0.8
C=CCOc1ccccc1CN1CCC(Oc2ccc(C(=O)N3CCCC3)cc2)CC1 | 4.6 | -11.5 | -1.5 | 0.0 | -4.8
COc1cccc(C(=O)c2cn(CC(=O)Nc3cccc(Cl)c3C)c3nc(C)ccc3c2=O)c1 | 4.2 | 4.4 | -1.5 | -0.1 | 2.4
COc1ccccc1NC(=O)c1ccc(S(=O)(=O)N2CCC(C)CC2)cc1 | 1.9 | -32.2* | -10.9 | -0.8 | -4.0
COc1cccc(CNC(=O)c2ccc(NC(=O)N3CCCCc4ccccc43)cc2)c1 | 1.1 | 0.0 | -0.6 | -0.4 | -2.1
Cc1cccc(NC(=O)C2(c3ccccc3)CC2(Cl)Cl)c1 (stereo unspecified) | 24.9 | -63.8* | 6.9 | -0.5 | -15.7
O=C1OC(CO)CN1Cc1ccccc1 (stereo unspecified) | 0.1 | -40.3* | 0.5 | 0.1 | 3.5
COc1ccc(C)cc1NC(=O)CSc1ccc(-c2ccco2)nn1 | -0.2 | -7.0 | 1.3 | -0.6 | 41.6*
CCOC(=O)c1ccc(NC(=O)Cn2nc(C)c3nn(-c4ccc(Cl)cc4)c(C)c3c2=O)cc1 | 6.7 | 8.9 | 34.2* | 0.2 | -1.6
CCN1CCN(CCNC(=O)C2CCCN(Cc3nc(-c4cccc(Cl)c4)oc3C)C2)CC1 (stereo unspecified) | 0.7 | -39.4* | 3.0 | -0.1 | -6.2
CCN(CC)c1ccc(NC(=O)Cn2nc(C)n3cccc3c2=O)c(C)c1 | -0.3 | 0.3 | -0.6 | 0.5 | -5.0
COc1ccc(C2Nc3ccccc3C(=O)N2c2ccccc2)cc1Cn1cc([N+](=O)[O-])cn1 (stereo unspecified) | 0.5 | -4.4 | 9.3 | 0.8 | -0.1
COCCCNC(=O)C1CCN(c2nc3ccc(C)cc3[nH]2)CC1 | 2.3 | -55.5* | -1.8 | 0.2 | -2.0
COc1ccc(C(=O)NNC(=O)C(=O)NCc2ccccc2)cc1 | 0.8 | -48.2* | 4.4 | -0.6 | -3.2
CN(C)c1ccc(/C=c2\sc3nc(-c4ccccc4)nn3c2=O)cc1 | 6.4 | -57.1* | -2.7 | 5.5 | -9.2
Cc1cc(C)c2nc(N3CCCC(C(=O)NCCCN4CCOCC4)C3)sc2c1 (stereo unspecified) | 0.2 | 1.1 | -4.5 | -0.4 | -4.2
COC(=O)Cc1ccc(NC(=S)N2CCC(Cc3ccccc3)CC2)cc1 | 0.9 | -32.2* | -2.6 | 0.5 | -6.6
CCC(=O)Nc1nnc(/C=C/c2ccc(OC)cc2)s1 | 2.3 | -48.2* | 6.9 | 1.0 | -0.1
COc1cccc(-c2c(C(=O)N/N=C(\C)c3ccco3)nnn2-c2nonc2N)c1 | 46.8* | 34.0 | 20.3 | 5.0 | 2.2
CCOC(=O)c1ccc(Nc2c(-c3cccc(O)c3)nc3nc[nH]n23)cc1 | 5.4 | -13.5 | 7.8 | -0.1 | -3.2
CCOc1ccc(CNC(=O)CCC(=O)N2CC(C)Sc3ccccc32)cc1 (stereo unspecified) | -0.2 | 0.9 | -10.6 | -0.1 | -1.2

Screening results: PubChem, National Center for Advancing Translational Sciences (NCATS)
